PubChem BioAssay (NCATS)
Inconclusive results are not listed. Calls of active or inactive are those of the source. Unless noted, the call rests on the fitted dose curve; in most records, active means well fitted curve in the direction sought with a large enough effect; inconclusive means small, poorly fitted or top-dose-only effect, or another doubt; inactive means no such curve, though single readings can be large; an effect the other way counts as inactive or inconclusive.

How the values were obtained:
[1] = molecular target: Lysosomal acid glucosylceramidase (Homo sapiens) (UniProt P04062); assay: Glucocerebrosidase-p2 (AID 348; in the data active means potency below about 10 µM; further: potency means the concentration at half of the fitted maximal effect); details: purified GBA, blue fluorogenic substrate, 40 min
Chain of Lysosomal acid glucosylceramidase (Homo sapiens) (P04062 whole entry, looked up): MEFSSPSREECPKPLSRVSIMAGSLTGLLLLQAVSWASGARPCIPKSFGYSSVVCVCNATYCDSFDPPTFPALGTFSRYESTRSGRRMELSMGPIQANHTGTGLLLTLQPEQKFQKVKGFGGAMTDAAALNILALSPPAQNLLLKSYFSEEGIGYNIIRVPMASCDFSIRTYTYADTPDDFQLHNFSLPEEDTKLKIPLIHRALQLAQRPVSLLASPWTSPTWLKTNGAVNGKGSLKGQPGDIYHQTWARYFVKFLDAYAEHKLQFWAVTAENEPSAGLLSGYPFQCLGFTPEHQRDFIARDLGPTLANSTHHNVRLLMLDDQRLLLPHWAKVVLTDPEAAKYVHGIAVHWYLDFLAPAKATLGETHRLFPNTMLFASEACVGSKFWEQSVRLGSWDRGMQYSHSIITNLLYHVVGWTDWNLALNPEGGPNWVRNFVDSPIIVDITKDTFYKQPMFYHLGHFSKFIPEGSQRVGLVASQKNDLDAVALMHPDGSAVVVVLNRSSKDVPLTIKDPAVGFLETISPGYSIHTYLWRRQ
Outline: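 Normal human glucocerebrosidase (0.2 nM) with blue fluorogenic substrate (80 uM final) in citrate/phosphate pH 5.9 with 10mM sodium taurocholate, 0.01% tween-20; 40 min RT, NaOH/glycine stop; fluorescence Ex 365/Em 440; AC50 from a titration from 0.6 nM upwards.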

[2] = AP1 Signaling Pathway (AID 357; active means well fitted curve in either direction with a large enough effect, not every such curve was filed as active;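 further: ME-180 reporter cells stimulated with EGF at its EC50 level; on the % scale 0 is the no-effect control and ±100 the full control effect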); details: ME-180 AP-1-bla reporter, EGF-induced, beta-lactamase ratio, 5 h; at 7.69 µM (top of the series) unless noted
Outline: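 Modulation of EGF-driven AP-1 transcription was assessed with a beta-lactamase reporter in ME-180 cells. Compound and EC50 EGF were co-incubated 5 hours at 37 °C before 2.5-hour CCF4 loading at room temperature and dual-emission reading.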

[3] = molecular target: Cytochrome P450 1A2 (Homo sapiens) (UniProt P05177); assay: p450-cyp1a2 (AID 410; calls by dose curve; further: potency means the concentration at half of the fitted maximal effect); details: recombinant CYP1A2, luciferin-ME demethylation, luminescence; series mostly up to 57 µM
Chain of Cytochrome P450 1A2 (Homo sapiens) (P05177 whole entry, looked up): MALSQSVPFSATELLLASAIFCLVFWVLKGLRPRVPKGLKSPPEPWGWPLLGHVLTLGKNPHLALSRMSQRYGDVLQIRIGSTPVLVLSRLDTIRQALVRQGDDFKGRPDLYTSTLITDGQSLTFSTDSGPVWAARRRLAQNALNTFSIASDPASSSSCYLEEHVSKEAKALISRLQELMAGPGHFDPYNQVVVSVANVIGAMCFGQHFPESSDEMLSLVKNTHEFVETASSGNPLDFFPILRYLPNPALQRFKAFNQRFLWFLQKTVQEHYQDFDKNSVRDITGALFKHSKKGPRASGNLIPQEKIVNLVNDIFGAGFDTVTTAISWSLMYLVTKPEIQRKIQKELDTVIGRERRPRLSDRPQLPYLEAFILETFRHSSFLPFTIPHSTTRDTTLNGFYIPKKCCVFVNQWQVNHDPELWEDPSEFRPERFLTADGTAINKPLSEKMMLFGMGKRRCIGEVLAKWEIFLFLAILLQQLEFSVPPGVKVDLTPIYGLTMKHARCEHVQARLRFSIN
Outline: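 Luminescent demethylation readout: Luciferin-ME (100uM, equal to Km) turned over by 20nM CYP1A2 for 60 min at room temperature after NADPH regeneration addition, following 10 min compound preincubation. Normalization used 57 uM furafylline as full inhibition.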

[4] = NFAT Signaling Pathway (AID 444; active means well fitted curve in either direction with a large enough effect, not every such curve was filed as active;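 further: carbachol stimulus at about its EC50 of 1 µM final; on the % scale 0 is the no-effect control and ±100 the full control effect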); details: Jurkat NFAT-bla M1, carbachol, beta-lactamase ratio, 5 h; at 7.69 µM (top of the series) unless noted
Outline: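 Jurkat cells with NFAT-driven β-lactamase reporter and co-expressed M1 receptor, stimulated with carbachol (final 1 uM, ~EC50), compound titration, 5 h at 37 °C. CCF4 loaded 1 h at RT; 460/530 nm ratio gave %activity and AC50.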

[5] = Stat Signaling Pathway (AID 446; active means well fitted curve in either direction with a large enough effect, not every such curve was filed as active;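 further: ME-180 cervical cancer cells given 40 pM IL-6 alongside compound; SIE-controlled beta-lactamase reporter measured as 460/530 nm FRET emission ratio; on the % scale 0 is the no-effect control and ±100 the full control effect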); details: ME-180 SIE beta-lactamase reporter, IL-6 stimulated, 5 h; at 7.69 µM (top of the series) unless noted
Outline: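 Normalization used AC90 stimulation (300 pM IL-6) and AC90 inhibition (125 nM pan-JAK inhibitor at 40 pM IL-6). The underlying signal is SIE-driven beta-lactamase in ME-180 cells after 5 h IL-6 exposure with compound.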

[6] = molecular target: Glucocorticoid receptor (Homo sapiens) (UniProt P04150); assay: GR-GFP Redistribution (AID 450;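 active means compounds whose dose series gives a full or clear partial fitted curve of increased nuclear translocation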; further: potency means the concentration at half of the fitted maximal effect); details: U2OS GR-GFP nuclear translocation, laser cytometry, 2 h
Chain of Glucocorticoid receptor (Homo sapiens) (P04150 whole entry, looked up, the tested form may be a part): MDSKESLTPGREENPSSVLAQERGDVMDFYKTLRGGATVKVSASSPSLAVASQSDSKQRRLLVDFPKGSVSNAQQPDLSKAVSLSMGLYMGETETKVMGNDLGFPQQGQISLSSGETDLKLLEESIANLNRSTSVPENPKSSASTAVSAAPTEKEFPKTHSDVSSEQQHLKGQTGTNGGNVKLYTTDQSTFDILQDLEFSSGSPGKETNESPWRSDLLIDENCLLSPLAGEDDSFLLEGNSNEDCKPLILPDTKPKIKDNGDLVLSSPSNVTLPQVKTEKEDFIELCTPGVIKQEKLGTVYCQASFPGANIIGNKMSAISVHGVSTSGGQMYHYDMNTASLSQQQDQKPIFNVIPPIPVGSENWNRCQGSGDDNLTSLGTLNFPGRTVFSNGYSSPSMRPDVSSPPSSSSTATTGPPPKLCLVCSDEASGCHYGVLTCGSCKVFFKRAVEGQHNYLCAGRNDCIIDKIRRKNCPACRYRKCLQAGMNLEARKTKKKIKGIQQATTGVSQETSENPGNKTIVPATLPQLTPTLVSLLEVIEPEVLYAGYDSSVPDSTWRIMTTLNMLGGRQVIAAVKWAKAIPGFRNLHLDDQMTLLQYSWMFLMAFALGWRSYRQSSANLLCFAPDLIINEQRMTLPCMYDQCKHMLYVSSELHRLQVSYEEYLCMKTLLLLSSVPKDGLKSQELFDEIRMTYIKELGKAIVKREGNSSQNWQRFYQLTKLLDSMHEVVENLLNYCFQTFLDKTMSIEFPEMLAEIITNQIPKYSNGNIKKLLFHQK

[7] = molecular target: Glucocorticoid receptor (Homo sapiens) (UniProt P04150); assay: GR-EFC Redistribution (AID 451; calls by dose curve; further: potency means the concentration at half of the fitted maximal effect); details: CHO-K1 GR-EFC translocation, beta-gal luminescence, 2 h
Outline: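 CHO-K1 cells expressing nuclear EA and GR-ED fragments of b-gal; compounds titrated up to 46 uM final, 2 h at 37 C. GR nuclear translocation read as complemented b-gal luminescence after 1 h RT detection.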

[8] = molecular target: Mitogen-activated protein kinase 10 (Mus musculus) (UniProt Q61831); assay: JNK3 AlphaScreen Assay (AID 530; active means well fitted curve in either direction with a large enough effect, not every such curve was filed as active;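 further: kinase came from lysate of stimulated human HepG2 cells; signal reports phosphorylation of biotinylated GST-cJun 1-79 at Ser73 with 10 µM ATP; on the % scale 0 is the no-effect control and ±100 the full control effect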); details: JNK3 lysate, c-Jun phosphorylation; series mostly up to 57.1 µM
Outline: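 Activity was read by AlphaScreen after JNK3-containing HepG2 lysate (cytokine pre-activated) phosphorylated biotinylated GST-cJun with 10 uM ATP at room temperature. Phospho-Ser73 cJun antibody with Protein-A acceptor beads provided detection.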

[9] = molecular target: Cytochrome P450 3A4 (Homo sapiens) (UniProt P08684); assay: qHTS Assay for Activators of Cytochrome P450 3A4 (AID 885); details: recombinant CYP3A4, Luciferin-PPXE luminescence, 60 min; series mostly up to 57.1 µM; further: nearly all actives have a fitted effect of over 65% in size
Chain of Cytochrome P450 3A4 (Homo sapiens) (P08684 whole entry, looked up): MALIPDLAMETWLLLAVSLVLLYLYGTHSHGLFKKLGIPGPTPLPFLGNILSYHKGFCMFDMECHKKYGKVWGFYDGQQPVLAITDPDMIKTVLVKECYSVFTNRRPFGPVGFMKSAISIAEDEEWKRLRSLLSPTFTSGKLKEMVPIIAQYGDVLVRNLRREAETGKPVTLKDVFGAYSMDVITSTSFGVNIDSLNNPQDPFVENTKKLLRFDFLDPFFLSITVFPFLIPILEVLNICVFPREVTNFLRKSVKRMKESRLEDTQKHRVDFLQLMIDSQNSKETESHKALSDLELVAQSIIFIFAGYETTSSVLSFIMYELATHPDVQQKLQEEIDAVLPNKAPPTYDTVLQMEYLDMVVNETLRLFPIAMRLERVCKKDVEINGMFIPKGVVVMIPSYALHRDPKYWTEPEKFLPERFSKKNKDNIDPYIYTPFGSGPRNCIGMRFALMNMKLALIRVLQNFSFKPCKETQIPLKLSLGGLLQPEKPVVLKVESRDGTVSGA
Outline: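 Human CYP3A4 dealkylates Luciferin-PPXE to luciferin, which luciferase detection converts to light. Substrate was at its KM (25uM), buffer 200mM KPO4, reaction 60 min at RT.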

[10] = qHTS Assay for Lipid Storage Modulators (AID 1519; calls by dose curve); details: Drosophila S3 cells, BODIPY lipid droplet/cell ratio, laser cytometry, cells loaded with oleic acid; for activity change, negative = inhibition: at 57.5 µM (top of the series)
Outline: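 Cells seeded at 5,000 per well were treated with compounds over a concentration series and loaded with oleic acid (400 uM, as added). Lipid droplet fluorescence (488 nm excitation, 500-530 nm channel) was read by laser-scanning cytometry and normalized to 20 uM Triacsin C.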

[11] = molecular target: Dual specificity protein kinase CLK4 (Homo sapiens) (UniProt Q9HAZ1); assay: qHTS Assay for Inhibitors of CDC-like Kinase 4 (Kinase-Glo Assay) (AID 1770); details: recombinant Clk4, Kinase-Glo ATP depletion luminescence; series mostly up to 66.7 µM; further: nearly all actives have a fitted effect of over 65% in size; further: potency means the concentration at half of the fitted maximal effect
Chain of Dual specificity protein kinase CLK4 (Homo sapiens) (Q9HAZ1 whole entry, looked up): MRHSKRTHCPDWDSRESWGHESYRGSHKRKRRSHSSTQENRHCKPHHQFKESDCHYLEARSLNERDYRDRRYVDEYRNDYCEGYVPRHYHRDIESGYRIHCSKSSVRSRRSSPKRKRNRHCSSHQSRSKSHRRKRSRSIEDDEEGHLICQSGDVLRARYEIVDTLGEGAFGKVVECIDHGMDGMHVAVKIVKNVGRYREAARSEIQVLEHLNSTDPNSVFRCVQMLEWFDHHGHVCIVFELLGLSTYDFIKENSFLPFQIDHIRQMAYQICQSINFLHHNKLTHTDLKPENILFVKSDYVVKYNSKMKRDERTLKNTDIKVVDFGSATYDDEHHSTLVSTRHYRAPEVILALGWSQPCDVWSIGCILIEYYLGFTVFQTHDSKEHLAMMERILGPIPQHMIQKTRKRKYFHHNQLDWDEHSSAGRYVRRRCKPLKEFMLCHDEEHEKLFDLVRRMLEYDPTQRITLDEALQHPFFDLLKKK
Outline: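 Substrate mix (RS peptide 100 uM, ATP 1 uM) dispensed, compound pinned in, then Clk4 added to 25 nM final. Incubated 4.5 h at RT; Kinase-Glo reagent added, luminescence read after 5 min.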

[12] = molecular target: Dual specificity protein kinase CLK4 (Homo sapiens) (UniProt Q9HAZ1); assay: qHTS Assay for Inhibitors of CDC-like Kinase 4 (ADP-Glo Assay) (AID 1771); details: recombinant CLK4, ADP-Glo luminescence; series mostly up to 80 µM; further: nearly all actives have a fitted effect of over 70% in size; further: potency means the concentration at half of the fitted maximal effect
Outline: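 ADP production was read by ADP-Glo luminescence after residual ATP depletion, following 1 h room-temperature reaction of 25 nM Clk4, 1 uM ATP and 100 uM RS peptide with MgCl2, EGTA, DTT and Triton X-100.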

[13] = molecular target: Dual specificity protein kinase CLK4 (Homo sapiens) (UniProt Q9HAZ1); assay: qHTS Assay for Inhibitors of CDC-like Kinase 4 (ADP-FP Assay) (AID 1795); details: Transcreener ADP fluorescence polarization; series mostly up to 50 µM; further: nearly all actives have a fitted effect of over 60% in size; further: potency means the concentration at half of the fitted maximal effect
Outline: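 Clk4 6.25 nM; RS peptide 100 uM; ATP 1 uM; 25 mM Tris pH 7.5, 10 mM MgCl2; 1 h reaction. ADP detected via antibody/orange tracer FP displacement; TG003 positive control.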

[14] = molecular target: Ubiquitin carboxyl-terminal hydrolase 1 (Homo sapiens) (UniProt O94782); assay: Inhibitors of USP1/UAF1: Pilot qHTS (AID 504865); details: purified USP1/UAF1, Ub-rhodamine cleavage fluorescence; series mostly up to 54.9 µM;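 further: rhodamine fluorescence freed from ubiquitin-rhodamine substrate followed over time; top concentration of the series differs between compounds; on the % scale 0 is the no-effect control and ±100 the full control effect; nearly all actives have a fitted effect of over 35% in size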
Chain of Ubiquitin carboxyl-terminal hydrolase 1 (Homo sapiens) (O94782 whole entry, looked up): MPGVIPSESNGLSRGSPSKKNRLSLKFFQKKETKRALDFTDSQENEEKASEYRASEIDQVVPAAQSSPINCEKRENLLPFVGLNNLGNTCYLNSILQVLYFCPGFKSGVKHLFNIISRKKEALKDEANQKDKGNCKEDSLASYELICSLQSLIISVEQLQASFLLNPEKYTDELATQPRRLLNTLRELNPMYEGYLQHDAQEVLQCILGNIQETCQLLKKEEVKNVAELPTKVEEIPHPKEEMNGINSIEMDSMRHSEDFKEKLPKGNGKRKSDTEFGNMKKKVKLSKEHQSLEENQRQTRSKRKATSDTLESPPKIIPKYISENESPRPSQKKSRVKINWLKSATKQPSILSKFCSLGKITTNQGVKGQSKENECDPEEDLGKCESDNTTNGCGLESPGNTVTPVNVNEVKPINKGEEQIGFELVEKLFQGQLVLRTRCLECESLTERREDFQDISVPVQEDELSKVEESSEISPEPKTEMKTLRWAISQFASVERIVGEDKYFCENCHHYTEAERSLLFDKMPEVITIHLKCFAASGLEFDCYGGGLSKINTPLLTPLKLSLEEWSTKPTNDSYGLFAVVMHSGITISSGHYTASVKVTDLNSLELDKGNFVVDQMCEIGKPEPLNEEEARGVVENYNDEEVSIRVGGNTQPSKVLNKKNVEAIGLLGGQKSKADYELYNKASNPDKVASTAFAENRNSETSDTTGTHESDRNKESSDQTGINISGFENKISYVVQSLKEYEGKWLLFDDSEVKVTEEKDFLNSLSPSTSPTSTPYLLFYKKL
Outline: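 In 50mM HEPES pH 7.8 containing 0.5mM EDTA, 1mM TCEP, 0.1 mg/ml BSA and 0.01% Tween-20, 1nM USP1/UAF1 is exposed to compound for 15 min, then Ub-Rho (150nM final) is added and fluorescence is read over time.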

[15] = molecular target: 3',5'-cyclic-AMP phosphodiesterase 4B (Homo sapiens) (UniProt Q07343); assay: qHTS Assay for Inhibitors of PDE-IV (AID 607; active means well fitted activation curve with a large enough effect in the main read-out, with a control signal flat, not every such curve was filed as active; further: % of control where 0% means no effect); details: HEK293 ACTOne CNG channel cells, membrane potential fluorescence; series mostly up to 22.9 µM
Chain of 3',5'-cyclic-AMP phosphodiesterase 4B (Homo sapiens) (Q07343 whole entry, looked up): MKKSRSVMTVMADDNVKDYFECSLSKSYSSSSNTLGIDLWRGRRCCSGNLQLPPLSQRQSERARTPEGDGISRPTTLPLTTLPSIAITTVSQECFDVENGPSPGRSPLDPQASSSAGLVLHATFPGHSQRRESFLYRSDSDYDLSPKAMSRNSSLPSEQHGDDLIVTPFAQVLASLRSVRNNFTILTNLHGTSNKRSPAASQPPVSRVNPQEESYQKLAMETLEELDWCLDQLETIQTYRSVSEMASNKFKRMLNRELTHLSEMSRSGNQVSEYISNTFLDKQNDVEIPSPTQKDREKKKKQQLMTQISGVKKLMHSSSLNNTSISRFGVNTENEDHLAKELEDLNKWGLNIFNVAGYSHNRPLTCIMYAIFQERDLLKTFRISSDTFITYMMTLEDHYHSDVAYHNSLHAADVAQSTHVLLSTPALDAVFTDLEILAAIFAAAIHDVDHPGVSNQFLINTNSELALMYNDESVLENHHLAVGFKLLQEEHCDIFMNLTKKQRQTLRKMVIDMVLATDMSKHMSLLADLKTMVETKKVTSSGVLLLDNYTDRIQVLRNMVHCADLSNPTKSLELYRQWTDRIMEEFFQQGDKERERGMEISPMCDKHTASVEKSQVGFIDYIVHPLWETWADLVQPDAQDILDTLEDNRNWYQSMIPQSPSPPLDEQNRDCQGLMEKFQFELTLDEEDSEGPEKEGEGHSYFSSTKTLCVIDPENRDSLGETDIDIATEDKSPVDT
Outline: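 HEK293 ACTOne cells with CNG channel (1000/well), endogenous PDE4; membrane potential dye, compounds up to 22.9 uM final. Fluorescence Ex 535/Em 590; RO 20-1724 (100 uM final) as reference.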

[16] = molecular target: Cytochrome P450 3A4 (Homo sapiens) (UniProt P08684); assay: qHTS Assay for Inhibitors and Substrates of Cytochrome P450 3A4 (AID 884); details: recombinant CYP3A4, Luciferin-PPXE luminescence; series mostly up to 57.1 µM; further: potency means the concentration at half of the fitted maximal effect; nearly all actives have a fitted effect of over 50% in size
Outline: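 Luminescent readout of luciferin produced by CYP3A4 (20 nM) dealkylation of Luciferin-PPXE, 25 uM (its KM). NADPH-driven reaction ran 60 min at RT after 10 min compound preincubation; data scaled to 57 uM ketoconazole as 100% inhibition.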

[17] = qHTS Assay for Identification of Small Molecule Agonists for Hypoxia Response Element Signaling Pathway (AID 914; active means well fitted activation curve with a large enough effect in the signal ratio, with a control signal flat, not every such curve was filed as active; the % refers to the signal ratio; further: potency means the concentration at half of the fitted maximal effect); details: ME-180 (cervical carcinoma) HRE-bla reporter, beta-lactamase ratio, CoCl2, 17 h; activation: stronger effect = higher value
Outline: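 HRE-bla ME-180 assay for agonist-like enhancement of an EC50 CoCl2 stimulus: 17 h at 37 degrees Celsius, CCF4 for 2.5 h, ratiometric 460/530 nm signal converted to %Activity and fitted to AC50.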

[18] = measured here: cell count channel max response
[19] = measured here: lipid channel max response

Structure (SMILES) | Potency [1] | activity change, negative = inhibition [2] | Potency [3] | activity change, negative = inhibition [4] | activity, negative = inhibition [5] | Potency [6] | Potency [7] | Potency [8] | Potency [9] | activity change, negative = inhibition [10] | max response [10, 18] [%] | max response [10, 19] [%] | Potency [11] | Potency [12] | Potency [13] | Potency [14] | Potency [15] | Potency [16] | Potency [17]
CN(C)Cc1ccccc1-c1nccc(Nc2ccc(F)cc2)n1 | 10.8 µM (inactive) | 7.82% (inactive) | 3.16 µM (active) | -13.9% (inactive) | -5.3% (inactive) | > 46 µM (inactive) | > 46 µM (inactive) | inactive | inactive | 5.52% (inactive) | 21.6 | 26.6 | inactive | inactive | inactive | inactive |  |  | 
COCCNc1ncnc2ccc(-c3ccc(N(C)C)cc3)cc12 | > 11.4 µM (inactive) | -29.4% (inactive) | 0.251 µM (active) | 4.01% (inactive) | -5.06% (inactive) |  | > 46 µM (inactive) | inactive | inactive | -6.08% (inactive) | -1.3 | -8.9 | 8.91 µM (active) | 10 µM (active) | inactive | inactive | inactive | 7.94 µM (active) | 
CN1CCN(c2ncc3nc(-c4ccccc4)c(=O)n(C4CC4)c3n2)CC1 | > 11.4 µM (inactive) |  |  | 30% (inactive) |  | > 9.22 µM (inactive) | > 46 µM (inactive) | inactive |  | 4.04% (inactive) | 24.3 | 27.3 | inactive | inactive | inactive | inactive | inactive |  | 3.98 µM (active)
CC(=O)NCCNc1ncnc2ccc(-c3ccccc3C)cc12 | > 11.4 µM (inactive) | 28% (inactive) | 0.631 µM (active) | -4.6% (inactive) | -8.49% (inactive) | > 46 µM (inactive) | > 46 µM (inactive) | inactive | inactive | 3.95% (inactive) | 28.7 | 28.3 | 15.8 µM (active) | 12.6 µM (active) | 12.6 µM (active) | inactive |  |  | 
O=c1c(-c2ccc(F)cc2)nc2cnc(N3CCNCC3)nc2n1Cc1cccs1 | > 11.4 µM (inactive) |  | 10 µM (active) | 200% [activator] (active) |  | > 9.22 µM (inactive) | > 46 µM (inactive) |  | inactive | 1.91% (inactive) | 8.56 | 9.26 | inactive | inactive | inactive |  | inactive |  | 2.51 µM (active)
O=c1cnc2cnc(N3CCNCC3)nc2n1C1CC1 | > 11.4 µM (inactive) | -8.15% (inactive) |  | -1.86% (inactive) | -7.26% (inactive) | > 9.22 µM (inactive) | > 46 µM (inactive) | inactive |  | 0.852% (inactive) | 9.12 | 7.84 | inactive | inactive | inactive | inactive | inactive |  | 
